Screens as filed in PubChem BioAssay.
HEK293 viab = counter-screen for SNCA expression inhibitors: cell viability. 150,000 compounds, 0.12% hits. Potency, µM (titrated, usually from 57.1 µM), for inactives: at the highest dose activity change, negative = cytotoxicity, usual class: cytotoxic. HEK-293-SNCA-luc viability, GF-AFC fluorescence, 24 h. AID 1671193;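 also: potency is read from the fitted curve at half-maximal effect; 0% = DMSO-treated cells and -100% = medium-only wells without cells; nearly all actives have a fitted effect of over 30% in size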
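HEK-293-SNCA-luc cells (1500/well) plated 24 h, then exposed 24 h to a dilution series; GF-AFC added 30 min at 37C, fluorescence 405/540 nm; normalised to medium-only and DMSO wells, Hill fit.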
HEK293 tox = cytotoxic compounds in HEK 293 cells. HEK 293 viability, ATP luminescence (CellTiter-Glo), 48-72 h. Potency, µM (series often up to 115 µM), without a hit: top-dose activity change, negative = cytotoxicity, most hits filed as inhibitors. 94,000 compounds, 6.6% hits. AID 1345083; also: potency is read from the fitted curve at half-maximal effect; nearly all actives have a fitted effect of over 60% in size
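Luminescence from cellular ATP, measured with CellTiter-Glo, indicates HEK 293 viability. Cells plated at 250 cells/well are treated with compound for 48 or 72 hr at 37 degree Celsius before reagent addition.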
IP6K1 inhibitor = inhibitors of human IP6K1; 140,000 compounds, 0.81% hits; activity change, % (series mostly up to about 58 µM); Q92551; IP6K1 kinase, ADP-Glo luminescence, 2 h; active compounds read low; AID 1645851; in the data active = activity change below about -25%
Target sequence (Q92551 whole entry, looked up): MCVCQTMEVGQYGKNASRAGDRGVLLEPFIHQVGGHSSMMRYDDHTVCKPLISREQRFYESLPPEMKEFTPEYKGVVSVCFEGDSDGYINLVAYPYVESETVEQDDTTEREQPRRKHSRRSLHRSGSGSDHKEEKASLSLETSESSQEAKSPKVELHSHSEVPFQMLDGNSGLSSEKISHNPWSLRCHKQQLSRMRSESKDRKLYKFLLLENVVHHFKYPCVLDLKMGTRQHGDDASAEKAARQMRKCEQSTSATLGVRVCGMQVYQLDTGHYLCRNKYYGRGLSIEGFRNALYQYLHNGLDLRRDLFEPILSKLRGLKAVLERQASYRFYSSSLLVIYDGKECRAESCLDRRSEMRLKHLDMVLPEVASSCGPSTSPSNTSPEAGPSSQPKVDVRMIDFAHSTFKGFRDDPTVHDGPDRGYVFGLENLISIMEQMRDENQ
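ADP-Glo luminescence measures ADP made by human IP6K1 during a 2 h RT reaction with ATP/IP6 (mix at 1.3 mM/130 uM); top library doses 57.5 and 19.1 uM final.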
FLuc inh = blocks purified firefly luciferase enzyme activity; purified P. pyralis luciferase, luminescence, biochemical; P08659; 76,000 compounds, 2.5% hits; AID 1347043; Potency, µM (titrated, usually from 115 µM), hits mostly inhibitors; also: potency is read from the fitted curve at half-maximal effect; nearly all actives have a fitted effect of over 65% in size
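Luminescence read by CCD imager after adding enzyme (10nM final) to wells holding compound, titrated in qHTS. Substrates 10uM each D-luciferin and ATP; buffer 50mM Tris acetate pH 7.5, 10mM Mg acetate, Tween-20, BSA.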
3T3 cytotox = cytotoxic compounds in NIH 3T3 cells. NIH 3T3 viability, CellTiter-Glo ATP luminescence, 48-72 h. Potency, µM (top dose mostly 96.7 µM), without a hit: top-dose activity change, negative = cytotoxicity, actives largely listed as inhibitors. 94,000 compounds, 4.3% hits; also: potency is read from the fitted curve at half-maximal effect; nearly all actives have a fitted effect of over 55% in size
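Viability of NIH 3T3 cells after 48 or 72 hr compound treatment at 37 °C was assessed by CellTiter-Glo, with luminescence imaged following a 10 min room-temperature step.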
SNCA expr inh = inhibitors of alpha-synuclein (SNCA) gene expression; HEK-293 SNCA-luciferase knock-in, luminescence, 24 h; Potency, µM (titrated, usually from 57.2 µM), for the others: at the highest dose activity change, negative = inhibition, usual class: inhibitors; 140,000 compounds, 0.17% hits; AID 1671194;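 also: potency is read from the fitted curve at half-maximal effect; plate controls were DMSO cells for no effect and cell-free wells for full effect; nearly all actives have a fitted effect of over 45% in size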
Starred values were filed as active, the others as inactive; i = inactive; ? = inconclusive; . = no result shown; ! = a repeat was not active; [ ] = remark or other dose. A selection: hits, their analogues and other compounds. The true share with any hit is near 7.3%. Unless noted, calls follow the shape of the dose curve; as a rule, active = well fitted curve in the direction sought with a large enough effect; inconclusive = small, poorly fitted or top-dose-only effect, or another doubt; inactive = no such curve, though single readings can be large; an effect the other way counts as inactive or inconclusive. Unless noted, % is scaled to controls: 0 for no effect and ±100 for the full control effect.

SMILES	HEK293 viab	HEK293 tox	IP6K1 inhibitor	FLuc inh	3T3 cytotox	SNCA expr inh
COC(=O)[C@@H]1Cc2c([nH]c3ccccc23)[C@H]2C[C@H](NC[C@H]3CCCO3)C[C@@H](c3ccccc3F)N21	-13.6%	?	8.9	i	35.5µM*	-12.0%
COc1ccc(Nc2ccnc(N3CCC(N[S+](=O)([O-])c4c(C)noc4C)CC3)n2)cc1	0.4%	44.7µM*	-4.6	.	39.8µM*	-20.7%
O=C(O)C[C@@H]1CCN(C(=O)C2CCCC2)C[C@@H]1CCN1CCC(n2c(=O)[nH]c3ccccc32)CC1	-5.9%	-3.0%	-0.5	i	0.4%	19.0%
CN(Cc1ccc(-c2ccccc2)cc1)Cc1ccccn1	4.6%[87.6 µM]	50.1µM*	2.1	50.1µM*	?	94.2%[87.6 µM]
O=C(N[C@@H]1CN(C(=O)NC2CCCCC2)CCC[C@H]1O)c1ccc(OCc2ccccc2)cc1	-9.9%	?	5.8	i	?	?
CSc1ccc(-c2cccc(C(=O)NCC(=O)NCc3cccnc3)c2)cc1	-10.8%	22.4µM*	0.9	.	?	-9.3%
COc1cc2c(NC3CCN(C(C)C)CC3)nc(N3CCC(F)(F)CC3)nc2cc1OCCCN1CCCC1	23.8µM*	.	-15.6	.	.	.
COc1ccc(CN2C(=O)COC[C@@H]2[C@H](O)c2ccc(NC(C)=O)cc2)cc1	11.1%[87.6 µM]	-13.5%[172 µM]	7.8	i	1.4%[174 µM]	-13.5%[87.6 µM]
Cc1ccc(NC(=O)CC2CCCN(c3cnn(CC4CC4)c(=O)c3)C2)cc1 (centres undefined)	-2.9%	-29.8%	7.6	i	?	28.4%
COc1ccc(Nc2ccnc(N3CCC(N[S+](=O)([O-])c4ccccc4)CC3)n2)cc1	1.1%[12.5 µM]	?	15.3	.	?	-10.1%
O=C(O)COc1ccc(-c2nccc3c2C(=O)N(Cc2c[nH]c4ccccc24)CC(CNC(=O)c2cccc(Cl)c2)O3)cc1 (centres undefined)	7.8%	-10.0%	8.1	i	31.6µM*	-2.4%
C/C=C/C=C/C=C/C(=O)O[C@@H]1[C@@H](OC)C2=C(C(=O)N(C(CCC(=O)O)C(=O)O)C2)[C@@]2(C)CCCC(C)(C)[C@H]12 (some centres undefined)	0.3%[23.9 µM]	.	-16.5	.	.	.
CC1(c2ccccc2)N(Cc2ncccn2)C(=O)OC12CCN(C(=O)Cc1ccc(Cl)cc1)CC2 (centres undefined)	1.3%	-11.7%	-5.7	i	?	-20.4%
O=C(N1CCC(n2cc(-c3nc(-c4ccccc4)no3)nn2)C1)C1(c2ccccc2)CC1 (centres undefined)	1.8%	?	-11.3	?	?	-3.6%
O=C(NC1CCN(c2nccc(Nc3ccccc3F)n2)CC1)c1ccc(C(F)(F)F)cc1	-6.6%[12.5 µM]	25.1µM*	1.4	.	35.5µM*	-4.2%
CCc1noc(-c2cn(C3CCN(C(=O)c4cccc(Cl)c4)C3)nn2)n1 (centres undefined)	6.1%	?	-0.6	i	?	-13.9%
CC(=O)N1CC2(CCCN(Cc3cc4ccccc4[nH]3)C2)Cc2ccccc21 (centres undefined)	-10.1%	?	-15.8	.	25.1µM*	7.1%
O=C(NCc1cccc(F)c1)c1csc(N2CCN(c3ccc(Cl)cc3)CC2)n1	-25.9%	?	-1.9	i	-19.3%	?
Cc1cccc(CC(=O)NCCC2CCN(C(=O)Nc3ccccc3)CC2)c1	-10.6%	i	4.5	i	-15.7%	8.2%
O=C(NC1CC1)c1cc(-c2cccc(C(F)(F)F)c2)c2cccn2n1	-29.9%[87.6 µM]	35.5µM*	3.7	.	?	?
CO[C@H]1[C@@H]2CN(Cc3ccccc3)C[C@@H]2[C@@H]2O[C@H]1C[C@@H]2c1ccc(F)cc1	.	?	-8.4	.	?	.
Cc1cc(C)cc(-c2ccc(CN3CCCC(NC(=O)c4ccccc4F)C3)cc2)c1 (centres undefined)	1.0%[12.5 µM]	79.4µM*	6.7	.	?	-21.4%
Cc1cc(C(=O)N2CC(Oc3ccc(-c4nc(-c5ccccc5)no4)cc3)C2)n(C)n1	-12.6%	11.2µM*	5.4	?	?	-7.9%
O=C1[C@@H]2C[C@@H](O)CN2C2(CN(Cc3ccccc3)C2)C(=O)N1Cc1ccccc1F	-1.2%[87.6 µM]	i	-4.4	i	-2.5%[174 µM]	5.1%[87.6 µM]
O=C(c1ccoc1)N1CCC2(CC1)CC(Cc1ccccc1)CCO2 (centres undefined)	12.7%	?	12.4	i	?	-9.2%
SMILES	HEK293 viab	HEK293 tox	IP6K1 inhibitor	FLuc inh	3T3 cytotox	SNCA expr inh
O=C(c1ccccc1Br)N1CCN(c2cc(-c3cccs3)[nH]n2)CC1	9.7%	?	22.2	i	?	0.8%
CC1=C[C@@H](CN2CCN(CCO)CC2)[C@H](C(C)C)C[C@H]1Cc1nnc(-c2ccc(N(C)C)cc2)o1	?	14.1µM*	2.9	i	20µM*	-7.6%
CCOC(=O)C1CCN(C(=O)c2cc(-c3cccnc3)nc3c2cnn3C)CC1	-8.6%	-6.9%	6.2	.	-11.7%	-26.4%
Cc1ccc(-c2ccccc2CN2CCN(C(=O)NC3CCCC3)CC2)cc1Cl	-4.2%[12.5 µM]	22.4µM*	-6.3	.	20µM*	1.9%
COCC1CN(C2CCC2)CC12CCN(C(=O)Cc1ccccc1F)CC2 (centres undefined)	-11.0%	50.1µM*	-2.7	i	?	6.8%
CN(C)C(=O)c1ccc2oc(-c3cccnc3)nc2c1	0.4%	1.2%	1.9	.	-13.4%	-4.4%
CC1Oc2ccc(NC(=O)c3cccc(F)c3)cc2CN(Cc2ccc3c(c2)OCO3)C1=O (centres undefined)	2.3%	39.8µM*	-2.2	i	?	14.0%
O=C(Cc1c[nH]c2ncc(-c3ccccc3)cc12)Nc1ccc(C(F)(F)F)cc1	-10.1%[87.6 µM]	63.1µM*	-13.1	i	?	-15.7%[87.6 µM]
COc1cccc(NC(=O)NC[C@H]2O[C@@H](CO)[C@@H](O)[C@H]2N2CCN(c3ccccc3OC)CC2)c1	4.7%	-0.1%	-0.9	i	-4.4%	16.8%
COc1cc(N2CCC(N(C)C)CC2)ccc1Nc1ncc(Cl)c(Nc2ccccc2P(C)(C)=O)n1	?	.	-3.8	.	.	8.55µM*
Nc1ccc(-c2cccc(CN3CCCC3)c2)cc1	-1.9%	-10.5%	-10.4	i	-6.2%	12.4%
COc1ccc(-n2c(=O)c3c(n2Cc2ccccc2)CN(C(=O)COc2ccccc2)CC3)cc1	-13.1%	-6.8%	2.0	i	39.8µM*	49.0%
